Measured values reported in PubChem BioAssay (Tox21).
Results filed as inconclusive are left out. Unmarked numbers belong to inactive results. Active and inactive are the calls of the source. The call rests on the fitted dose curve; in most records, active means well fitted inhibition curve with a large enough effect in the repeat runs; inconclusive means weak or mixed curves; inactive means no such curve, though single readings can be large or run the other way.

Molecular target: Cytochrome P450 2D6 (Homo sapiens) (UniProt P10635)
Experiment: Cytochrome P450 Family 2 Subfamily D Member 6 (CYP2D6) small molecule antagonists: luciferase reporter qHTS assay (AID 1671196); further: nearly all actives have a fitted effect of over 50% in size
Settings: P450-Glo CYP2D6 enzyme assay, luciferin luminescence, 1 h; series mostly up to 115 µM; activity change, negative = inhibition: at the top concentration
Summary of the method: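 CYP2D6 activity was followed as luminescence from its luciferin product after a 1 h NADPH-driven reaction at room temperature. Enzyme-substrate mix and compound were pre-incubated for 10 min, and the signal was read 20 min after adding detection reagent.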
On the % scale 0 is the no-effect control and ±100 the full control effect; potency means the concentration at half of the fitted maximal effect.

Sequence of Cytochrome P450 2D6 (Homo sapiens) (P10635 whole entry, looked up): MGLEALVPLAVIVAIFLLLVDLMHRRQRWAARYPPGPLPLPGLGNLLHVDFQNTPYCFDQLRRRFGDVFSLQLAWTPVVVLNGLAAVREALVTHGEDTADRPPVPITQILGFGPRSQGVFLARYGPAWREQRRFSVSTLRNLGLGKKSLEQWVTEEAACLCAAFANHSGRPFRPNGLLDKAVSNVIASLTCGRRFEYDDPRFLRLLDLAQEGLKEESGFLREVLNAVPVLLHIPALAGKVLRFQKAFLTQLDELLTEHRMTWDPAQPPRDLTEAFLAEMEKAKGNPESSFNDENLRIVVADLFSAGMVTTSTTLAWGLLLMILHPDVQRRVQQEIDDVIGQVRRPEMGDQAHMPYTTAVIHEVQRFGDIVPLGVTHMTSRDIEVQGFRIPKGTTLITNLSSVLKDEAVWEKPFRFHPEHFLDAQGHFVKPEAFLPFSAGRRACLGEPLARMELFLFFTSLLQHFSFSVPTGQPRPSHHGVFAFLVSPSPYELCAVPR

Structure (SMILES)	activity change, negative = inhibition	Potency
NCCc1ccn[nH]1	-10.3% [at 53 µM]	–
O=C(O)/C=C/c1ccccc1	–	39.9 µM (active)
NS(=O)(=O)c1cc2c(cc1Cl)NC(C(Cl)Cl)NS2(=O)=O (stereo not drawn)	-21.3% [at 53 µM]	–
Nc1ccc(/C=C/c2ccc(N)cc2S(=O)(=O)O)c(S(=O)(=O)O)c1	-0.348% [at 0.435 µM]	–
O=C(CN1CCN(Cc2ccc3c(c2)OCO3)CC1)N1c2ccccc2Sc2ccccc21	–	0.55 µM (active)
COc1cc([N+](=O)[O-])ccc1N	-15.7%	–
Nc1ccc(S(=O)(=O)Nc2ccccn2)cc1	0.0272% [at 53 µM]	–
OC(CCN1CCCCC1)(c1ccccc1)c1ccccc1	–	1.38 µM (active)
CC(C)(CO)[C@@H](O)C(=O)NCCCO	1.16% [at 53 µM]	–
O=c1cc(O)c(Cl)c[nH]1	0.209% [at 53 µM]	–
COc1cc2c3cc1Oc1cc(ccc1O)C[C@@H]1c4c(cc(OC)c(O)c4Oc4ccc(cc4)C[C@@H]3N(C)CC2)CC[N+]1(C)C	-24.5% [at 53 µM]	–
CCCCCCCCCCCCC1CO1 (stereo not drawn)	-11.5%	–
CCNC(=O)/C=C/c1cccc(Br)c1	-10.2% [at 53 µM]	–
CCCCOC(=O)[C@@H](C)Oc1ccc(Oc2ccc(C(F)(F)F)cn2)cc1	-19.1%	–
NS(=O)(=O)c1cc2c(cc1Cl)NC(CC1CCCC1)NS2(=O)=O (stereo not drawn)	-13.7% [at 53 µM]	–
CC(=O)N(CC(O)CO)c1c(I)c(C(=O)NCC(O)CO)c(I)c(C(=O)NCC(O)CO)c1I (stereo not drawn)	0.109% [at 53 µM]	–
CNCc1ccccc1	-91.8% [at 53 µM]	–
CCCCOC(=O)C(=O)OCCCC	1.46%	–
O=c1[nH]c(=O)c2[nH]c(=O)[nH]c2[nH]1	-9.18% [at 10.5 µM]	–
CCC1Nc2cc(Cl)c(S(N)(=O)=O)cc2S(=O)(=O)N1 (stereo not drawn)	-1.85% [at 53 µM]	–
Cc1oc(=O)oc1CN1CCN(c2cc3c(cc2F)c(=O)c(C(=O)O)c2n3C(C)S2)CC1 (stereo not drawn)	-2.85% [at 53 µM]	–
COc1cc2c(Nc3ccc(Br)cc3F)ncnc2cc1OCC1CCN(C)CC1	-21.2% [at 53 µM]	–
NC(=O)C1(N2CCCCC2)CCN(CCCC(=O)c2ccc(F)cc2)CC1	–	4.9 µM (active)
O=c1[nH]c(=O)c2ccccc2o1	1.01% [at 53 µM]	–
CC(=O)Nc1ncc([N+](=O)[O-])s1	-10.3% [at 53 µM]	–
Cn1c(=O)c2c(ncn2CC2OCCO2)n(C)c1=O	-0.0737% [at 53 µM]	–
O=C(Nc1cccc(C2=NCCN2)c1)Nc1cccc(C2=NCCN2)c1	–	16.9 µM (active)
Cc1ccc(S(=O)(=O)NC(=O)NC2CCCCCCC2)cc1	2.71% [at 53 µM]	–
O=C(Oc1ccccc1C(=O)O)c1ccccc1O	-8.99% [at 53 µM]	–
NC(=O)NC(=O)Cc1ccccc1	-5.13% [at 53 µM]	–

Molecular target: Cytochrome P450 2C19 (Homo sapiens) (UniProt P33261)
Experiment: Cytochrome P450 Family 2 Subfamily C Member 19 (CYP2C19) small molecule antagonists: luciferase reporter qHTS assay (AID 1671197); further: nearly all actives have a fitted effect of over 65% in size
Settings: P450-Glo CYP2C19 enzyme, luciferin luminescence, 1 h; series mostly up to 115 µM; activity change, negative = inhibition: at the top concentration
Summary of the method: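 Enzyme-substrate mix with proluciferin substrate (P450-Glo CYP2C19 system) preincubated with compounds 10 min at room temperature; NADPH regeneration solution added, 37C for 1 h; detection reagent stops reaction, luminescence read after 20 min. Ketoconazole positive control.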

Sequence of Cytochrome P450 2C19 (Homo sapiens) (P33261 whole entry, looked up): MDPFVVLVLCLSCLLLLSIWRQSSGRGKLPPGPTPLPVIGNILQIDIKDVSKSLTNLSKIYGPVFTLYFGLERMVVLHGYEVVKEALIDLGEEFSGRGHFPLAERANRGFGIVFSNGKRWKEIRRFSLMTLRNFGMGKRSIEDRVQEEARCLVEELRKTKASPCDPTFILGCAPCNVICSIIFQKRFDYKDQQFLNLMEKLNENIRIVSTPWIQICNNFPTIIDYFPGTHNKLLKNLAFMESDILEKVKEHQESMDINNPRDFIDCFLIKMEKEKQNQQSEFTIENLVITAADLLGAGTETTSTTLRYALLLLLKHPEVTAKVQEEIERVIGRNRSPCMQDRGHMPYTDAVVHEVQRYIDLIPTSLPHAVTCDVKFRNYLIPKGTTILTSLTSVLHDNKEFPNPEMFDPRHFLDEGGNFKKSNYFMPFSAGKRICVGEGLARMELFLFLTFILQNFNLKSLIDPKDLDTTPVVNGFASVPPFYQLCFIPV

Structure (SMILES)	activity change, negative = inhibition	Potency
O=C(O)/C=C/c1ccccc1	5.53%	–
COc1ccc(/C=N/NC(=O)c2ccncc2)cc1OC	–	34.7 µM (active)
Nc1ccc(/C=C/c2ccc(N)cc2S(=O)(=O)O)c(S(=O)(=O)O)c1	14.7% [at 0.435 µM]	–
Cc1c(C(C)C)c(=O)n(-c2ccccc2)n1C	–	43.6 µM (active)
O=C(CN1CCN(Cc2ccc3c(c2)OCO3)CC1)N1c2ccccc2Sc2ccccc21	–	34.7 µM (active)
COc1cc([N+](=O)[O-])ccc1N	49.5%	–
Nc1ccc(S(=O)(=O)Nc2ccccn2)cc1	13.8% [at 52.9 µM]	–
CC(C)(CO)[C@@H](O)C(=O)NCCCO	-14% [at 52.9 µM]	–
COCC(=O)Nc1c(I)c(C(=O)NCC(O)CO)c(I)c(C(=O)N(C)CC(O)CO)c1I (stereo not drawn)	2.65% [at 52.9 µM]	–
O=c1cc(O)c(Cl)c[nH]1	-5.15% [at 52.9 µM]	–
COc1cc2c3cc1Oc1cc(ccc1O)C[C@@H]1c4c(cc(OC)c(O)c4Oc4ccc(cc4)C[C@@H]3N(C)CC2)CC[N+]1(C)C	21.5% [at 52.9 µM]	–
O=C(/C=C/c1ccccc1)NCCO	–	15.5 µM (active)
CCCCCCCCCCCCC1CO1 (stereo not drawn)	-10%	–
CCNC(=O)/C=C/c1cccc(Br)c1	-7.98% [at 52.9 µM]	–
CCCCOC(=O)[C@@H](C)Oc1ccc(Oc2ccc(C(F)(F)F)cn2)cc1	–	25.3 µM (active)
NS(=O)(=O)c1cc2c(cc1Cl)NC(CC1CCCC1)NS2(=O)=O (stereo not drawn)	-1.97% [at 52.9 µM]	–
CC(=O)N(CC(O)CO)c1c(I)c(C(=O)NCC(O)CO)c(I)c(C(=O)NCC(O)CO)c1I (stereo not drawn)	4.31% [at 52.9 µM]	–
CCCCOC(=O)C(=O)OCCCC	-3.69%	–
O=c1[nH]c(=O)c2[nH]c(=O)[nH]c2[nH]1	-2.11% [at 10.5 µM]	–
CCC1Nc2cc(Cl)c(S(N)(=O)=O)cc2S(=O)(=O)N1 (stereo not drawn)	13.7% [at 52.9 µM]	–
Cc1oc(=O)oc1CN1CCN(c2cc3c(cc2F)c(=O)c(C(=O)O)c2n3C(C)S2)CC1 (stereo not drawn)	-9.05% [at 52.9 µM]	–
COc1cc2c(Nc3ccc(Br)cc3F)ncnc2cc1OCC1CCN(C)CC1	18.4% [at 52.9 µM]	–
NC(=O)C1(N2CCCCC2)CCN(CCCC(=O)c2ccc(F)cc2)CC1	26.4% [at 52.9 µM]	–
O=c1[nH]c(=O)c2ccccc2o1	-10.6% [at 52.9 µM]	–
Nc1ccc(S(=O)(=O)NC(=O)c2ccccc2)cc1	10.5% [at 52.9 µM]	–
CC(=O)Nc1ncc([N+](=O)[O-])s1	12.2% [at 52.9 µM]	–
O=C(Nc1cccc(C2=NCCN2)c1)Nc1cccc(C2=NCCN2)c1	-6.53% [at 23.6 µM]	–
NC(=O)NC(=O)Cc1ccccc1	21.7% [at 52.9 µM]	–
